# Source: the supplement of paper PMC6555819
# Test system: RARa homodimer (NR concentration 270 nM)
# Test: PBM binding z-score (relative to random genomic background probes); higher = stronger binding; sequences stand for … in GC…GCGATTGACAGCGTAGAATGAAGG
# Summary of the method: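 Binding buffer was PBS pH 7.4 with 2% milk, 0.02% Triton X-100, 1 mM DTT, 0.2 mg/mL BSA and 0.4 mg/ml salmon testes DNA. In it, ligand-free nuclear receptor dimers were incubated 1 h on custom Agilent 4×180K protein-binding microarrays carrying double-stranded probes. Antibodies against each partner (one per run) detected binding, and z-scores were calculated against random background probes after regression normalization of scanned fluorescence.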
row,Sequence,PBM binding z-score
1,CTATGTAGGGTAAGGGGGTCATTCAGTTTGAAAG,1.26
2,TCGAGAAGGTTACGGGGGCATTCAGGGATGAAGA,0.65
3,TCGAGTAGGTTACGGGGGTATTCAGGGATGAAGA,0.925
4,CCGAGTAGGTTACGAGGGGGCATTTAGTGCGAAT,0.176
5,TCGAGTAGGTTACAGGGGCATTCAGGGATGAAGA,0.487
6,CCGAGTAGGTTACGACGGGGCATTCAGTGCGAAT,-0.209
7,CCGAGTAGGTTACGAGGGGGCATGCAGTGCGAAT,0.865
8,CTATGCAGGTTAAGGGGGTCATTCAGTTTGAAAG,1.66
9,TCGAGTAGGGTACGGGGGCATTCAGGGATGAAGA,0.475
10,CCGAGTAGGTTACGAGCGGGCATTCAGTGCGAAT,-0.596
11,CCGAGTAGGTTACGAGGGGGCCTTCAGTGCGAAT,0.0772
12,TCGAGTAGGTTAGGGGGGCATTCAGGGATGAAGA,2.35
13,CTATGTAGGTTAAGGGGTTCATTCAGTTTGAAAG,1.25
14,CTATGTAGGTTAAGGGGGTCAATCAGTTTGAAAG,0.971
15,CCGAGTAGGTTACGAGGGGGCATTCACTGCGAAT,0.267
16,TCGAGTAGGTTACGGGGGCATTCCGGGATGAAGA,0.0892
17,CTATGTAGTTTAAGGGGGTCATTCAGTTTGAAAG,2.73
18,CCGAGTAGGTTACGAGGGGGCAATCAGTGCGAAT,0.639
19,CTAGGTAGGTTAAGGGGGTCATTCAGTTTGAAAG,1.74
20,CTATGTATGTTAAGGGGGTCATTCAGTTTGAAAG,3.39

row,Sequence,PBM binding z-score
1,CCGAGTAGATTACGAGGGGGCATTCAGTGCGAAT,-0.0773
2,CCGAGTAGGTTACGAGGGGGCACTCAGTGCGAAT,0.931
3,CCGAGTAGGTTGCGAGGGGGCATTCAGTGCGAAT,0.292
4,TCGAGTTGGTTACGGGGGCATTCAGGGATGAAGA,0.444
5,CTACGTAGGTTAAGGGGGTCATTCAGTTTGAAAG,0.985
6,CTTTGTAGGTTAAGGGGGTCATTCAGTTTGAAAG,2.04
7,CTATGTAGGTTAAGGGGGTCATTAAGTTTGAAAG,1.68
8,TCGAGTAGGTTACGGTGGCATTCAGGGATGAAGA,-0.958
9,CTATGTAGGTTAAGGGGCTCATTCAGTTTGAAAG,0.222
10,TCGAATAGGTTACGGGGGCATTCAGGGATGAAGA,1.33
11,CTATGTAGGTTAAGGGGATCATTCAGTTTGAAAG,0.323
12,CCGAGTAGGTTATGAGGGGGCATTCAGTGCGAAT,0.734
13,CAGAGTAGGTTACGAGGGGGCATTCAGTGCGAAT,1.21
14,CCGAGTAGGTTACGAGGCGGCATTCAGTGCGAAT,-0.448
15,CTATGTAGGTTAAGTGGGTCATTCAGTTTGAAAG,0.913
16,TCGAGTAAGTTACGGGGGCATTCAGGGATGAAGA,0.119
17,TCGAGTAGGTTACGGGGGCATTAAGGGATGAAGA,0.727
18,CTATGTAGGTTAAGGGGGTCATCCAGTTTGAAAG,1.05
19,TCGAGTAGTTTACGGGGGCATTCAGGGATGAAGA,-0.25
